About 83,000 compounds went through this panel and 20% of them were active in at least one assay; those are over-represented in the sample as a whole.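 96-well plates, one dose, 48 hours. Percent growth reported; active if below 10.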 A number with no mark means an inactive call. Active and inactive are the calls of the source.

In this test the test system is OVCAR-3 ovarian. In words: NCI-60 one-dose screen, 48 h (100 = growth as untreated, 0 = no growth, -100 = all killed). The note with it: 10 µM unless noted. The method, then:
Growth inhibition of the OVCAR-3 human tumor cell line is measured as a screen for anti-cancer activity. Cells are grown in 96 well plates and exposed to the test compound for 48 hours. Compounds are tested at a single concentration, which is 10^-5 M for most compounds. The reported endpoint is percent growth (GI% or GIPRCNT), where numbers from 0 - 100% represent growth inhibition, and numbers from -100% - 0 represent cell death. For example, a value of 40 represents 60% growth inhibition. A value of 0 means no net growth occurred over the course of the experiment. A value of -40 indicates 40% of cells at the beginning of the experiment died by the end of the experiment. A value of -100 means all cells are dead at the end of the experiment.
NCI-60 Human Tumor Cell Lines Screen was performed using the standard one-dose NCI protocol, which is described in more detail at https://dtp.cancer.gov/discovery_development/nci-60/default.htm.
Compounds with GIPRCNT values below 10 were considered active. Activity score was based on GIPRCNT using the following formula: […]
Score is 0 for GIPRCNT values of 100 or above, 50 for GIPRCNT values of 0, and 100 for GIPRCNT values of -100.
As for `CCOC(=O)c1ccc2[nH]c(O)c(C(=Nc3ccc(N(C)C(=O)CN4CCN(C)CC4)cc3)c3ccccc3)c2c1`, the growth is -76.5% (active).
In the case of `Oc1c(Cl)cc(Cl)c2ccc(Cn3cc(-c4cc(F)cc(F)c4)nn3)nc12`, the growth is 2.47% (active).
Consider `C1=CN2CC(c3ccccc3)=NNC2c2ccccc21` (stereo not given), for which the growth is 81.5%.
For `O=C1/C(=C/c2ccc(Cl)c(Cl)c2)CN(C(=O)C(Cl)Cl)C/C1=C\c1ccc(Cl)c(Cl)c1`, the growth is -97.9% (active).
For `CN(C)c1ccc(Nc2cc(-c3cccc(OC(F)(F)F)c3)nc3ccc(N4CCCC4)cc23)cc1`, the growth is -49.7% (active).
Turning to `CCCCCCCCCCCCCCCCCCOc1ccccc1CC(=O)OCC[N+]1(C)CCCC1`, the growth was 22.3%.
For the compound `Cc1ccc(/C=N/Nc2nc(Nc3ccccc3)nc(-n3nc(C)cc3C)n2)cc1`, the growth was 14.3%.
The result for `O=C1Nc2ccccc2/C1=C\c1nc(-c2ccccc2)n2ccccc12` reads 115%; that for `CCCc1cc(NC)nc(S(=O)(=O)CC)n1`, 119%.
The result for `O=C(CI)NC1Oc2ccccc2-c2oc(=O)c(-c3ccccc3)cc21` (stereo not given) reads -95.1% (active); that for `CCOC(=O)c1cn2ncnc(Oc3ccc(NC(=O)NC4CCCCC4)c(Cl)c3)c2c1C`, 109%.
In the case of `CCOC(=O)c1cc(-c2ccc([N+](=O)[O-])cc2)n(-c2ccc(C(=O)O)c(O)c2)c1C`, the growth is 79.6%.
Under `COc1ccc(-c2csc(N(C(=O)N3CCN(c4cc5c(cc4F)c(=O)c(C(=O)O)cn5C4CC4)CC3)c3ccccc3)n2)cc1` stands 8.09% (active); under `C#CCn1cnc2c(Nc3cccc(NC(=O)C=C)c3)ncnc21`, 88.5%.
Regarding `CCN(C(=O)N1CCN(c2cc3c(cc2F)c(=O)c(C(=O)O)cn3C2CC2)CC1)c1nc(-c2ccc(Cl)cc2)cs1`, the growth was 10.1%.
With `COc1ccc2cc(-c3ccc(NC(C)=O)c(=O)o3)ccc2c1`, the growth was 101%.
`CC(C)CCC[C@@H](C)[C@H]1CC[C@H]2[C@@H]3CC=C4C[C@@H](C(C(=O)O)C(=O)O)CC[C@]4(C)[C@H]3CC[C@]12C`: the growth was -73.5% (active).
Consider `COc1ccc(CC(C#N)c2cc3ccccc3[nH]2)cc1` (stereo not given), for which the growth is 92%.
On to `OCCCC1CCN(C(Cc2ccccc2)c2ccccc2)CC1` (stereo not given), for which the growth was 89.2%.
The result for `Cc1ccc(-c2nc(/C=C3/C(=O)Nc4ccccc43)c3ccccn23)cc1` reads 119%; that for `CC1Cc2c(Cl)ncnc2N(C)c2ccc(F)cc21` (stereo not given), 106%.
In the case of `O=C1c2cccc3cccc(c23)C(=O)N1N1C(=O)c2cccc3c(N4CCOCC4)ccc(c23)C1=O`, the growth is 106%.
For the compound `O=C(CCC(=O)N/N=C/c1ccccc1O)N/N=C/c1ccccc1O`, the growth was 23.4%.
Under `O=C(CN1C(=O)CCC1=O)Nc1ncc(Cc2ccc(F)cc2)s1` stands 103%; under `CC(C)(C)c1cc(-c2nc3ccc(N4CCN(S(C)(=O)=O)CC4)cc3[nH]2)cc(C(C)(C)C)c1O`, 98.8%; under `CC(=O)c1cc(O)c2ccccc2c1O`, 91.7%.
`CCCCOC(=O)OCc1cc(=O)c(O)co1`: the growth is 114%.
For `O=S(=O)(NCCNc1nccc(-c2c(-c3cccc(F)c3)nc3occn23)n1)c1ccc(Br)cc1`, the growth is 90.1%.
Take `O=C(c1ccc(-c2ccccc2)cc1)c1ccc([N+](=O)[O-])cc1`: the growth was 104%.
As to `O=C(Cn1cc(CN2CCCCCC2)nn1)Nc1ccc2c(ccn2Cc2ccccc2)c1`, the growth is 95.7%.
The result for `Oc1c(Cl)cc(Cl)c2ccc(Cn3cc(-c4ccc(C(F)(F)F)cc4)nn3)nc12` reads -16.1% (active); that for `CO/N=C(/C)c1ccc(NC(=O)CSc2nnc(-c3ccncc3)n2-c2ccccc2)cc1`, 29.3%; that for `N#CC1=C(N)Oc2c(sc3c(F)cccc23)C1c1ccc(F)cc1` (stereo not given), 10.9%.
On to `Cc1ccc(-c2nc3nc(-c4ccc(F)cc4)nc(N4CCNCC4)c3o2)cc1`, for which the growth is -94.7% (active).
As to `C=CCn1cc(-c2nc3ccccc3s2)c2cc(-c3ccc4c5c(cccc35)C(=O)N(N)C4=O)ccc21`, the growth was 100%.
The result for `CCCCC(=O)Nc1ncc(Cc2ccc(Cl)cc2)s1` reads 68.3%; that for `N#C/C(=C\c1ccc(-c2ccc(Cl)cc2)o1)C(=O)Nc1ncc(Cc2ccc(Cl)cc2)s1`, -49.8% (active); that for `CN1C(=O)N(C)C2Nn3c(s/c(=C\c4ccc(C(F)(F)F)cc4)c3=O)=NC21` (stereo not given), 106%.
Turning to `CCc1n(Cc2ccc3ccccc3c2)cc[n+]1Cc1ccc2ccccc2c1`, the growth is -16.3% (active).
The result for `O=C(NNC(=O)c1ccc(-n2cc(-c3ccccc3)nn2)cc1)Nc1ccccc1` reads 114%.

These data come from PubChem BioAssay (NCI).
